High-throughput results (PubChem)
PLK1 PBD inh: PLK1 (human) polo-box domain binding inhibition | Plk1 PBD binding of FITC phosphopeptide, fluorescence polarization | P53350 | 360,000 tested, 2.8% active | AID 720504 | Potency, µM, for inactives: max response, negative = inhibition, hits mostly inhibitors; further: series mostly up to about 57 µM; nearly all actives have a fitted effect of over 65% in size
Target sequence (P53350 whole entry, looked up, the tested form may be a part): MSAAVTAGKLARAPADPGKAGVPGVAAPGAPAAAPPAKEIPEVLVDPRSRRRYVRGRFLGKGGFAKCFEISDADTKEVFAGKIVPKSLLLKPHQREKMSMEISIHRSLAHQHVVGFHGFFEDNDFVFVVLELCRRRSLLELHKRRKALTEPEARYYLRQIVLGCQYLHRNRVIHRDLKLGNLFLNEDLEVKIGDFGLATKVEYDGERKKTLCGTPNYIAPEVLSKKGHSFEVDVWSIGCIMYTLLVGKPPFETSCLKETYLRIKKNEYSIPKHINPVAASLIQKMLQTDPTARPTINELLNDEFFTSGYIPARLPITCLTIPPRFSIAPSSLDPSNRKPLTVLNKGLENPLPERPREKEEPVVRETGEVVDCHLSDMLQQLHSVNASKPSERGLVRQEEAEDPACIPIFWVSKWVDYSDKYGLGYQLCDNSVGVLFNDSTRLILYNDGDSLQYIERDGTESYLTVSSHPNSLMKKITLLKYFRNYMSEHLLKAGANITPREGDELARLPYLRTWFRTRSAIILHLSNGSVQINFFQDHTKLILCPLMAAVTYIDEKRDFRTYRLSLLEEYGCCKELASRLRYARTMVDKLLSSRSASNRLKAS
VDR inhibitor: vitamin D3 receptor (human) inhibition. 400,000 tested, 0.93% active. AID 504847. VDR-SRC2-3 peptide fluorescence polarization, 2 h. Potency, µM, for inactives: max response, negative = inhibition, most hits filed as inhibitors. P11473
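Signal is fluorescence polarization, reporting how far test compounds block the interaction of VDR with the SRC2-3 coregulator peptide after a 2 h room-temperature incubation.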
Tau fibril FP: tau fibrillization inhibition (FP) | 280,000 tested, 0.39% active | Potency, µM (series often up to 57.7 µM), without a hit: at the highest dose activity, negative = inhibition, hits mostly inhibitors | K18 P301L tau heparin fibrillization, Alexa594 FP, 6 h; further: nearly all actives have a fitted effect of over 55% in size
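Steps: dispense K18 P301L tau (15 uM plus 0.24 uM Alexa 594 tracer, final) in pH 7 sodium acetate; add compound; add heparin (20 uM final); incubate 6 hr, 37 C; add ThT (30 uM final); after 1 hr ambient, read FP.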
Sfp PPTase inh: blocks B. subtilis Sfp PPTase activity; Biochemical Sfp PPTase activity, qHTS; AID 1490; Q9F4F7; 310,000 tested, 3.5% active; Potency, µM, inactives show largest response in the series, negative = inhibition, most hits filed as inhibitors;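 further: the enzyme is Sfp with the accession as filed and its product quenches rhodamine fluorescence; 0% = enzyme reaction without inhibitor and -100% = no enzyme wells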
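Step 1, compound plus 15 nM Sfp-PPTase, 15 min, room temperature. Step 2, add rhodamine-CoA (5 uM) and BHQ-2-YbbR (12.5 uM). Step 3, read 525/598 nm fluorescence at 0 and 30 min.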
Tau ThT inhib: inhibitors of human tau fibril formation, thioflavin T binding; P10636; recombinant tau K18 P301L, heparin-induced fibrillization, ThT fluorescence; Potency, µM (top dose mostly 57.4 µM), without a hit: at the highest dose activity, negative = inhibition, usual class: inhibitors; 270,000 tested, 2.1% active; AID 1460; further: nearly all actives have a fitted effect of over 55% in size
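In this qHTS, human K18 P301L tau is incubated with compound and heparin for 6 hr at 37 C, and Thioflavin T fluorescence then reports fibril load.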
Tau fluor cs: counter-screen for tau fibril formation inhibitors; tau K18 P301L (four-repeat tau fragment) Alexa594 fluorescence, heparin fibrillization; Potency, µM (doses to about 57.7 µM), for the others: at the highest dose activity change, negative = decrease; 280,000 tested, 0.93% active; AID 1463; further: nearly all actives have a fitted effect of over 55% in size
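Human K18 P301L tau (15 uM unlabeled plus 0.24 uM Alexa 594-labeled, final) in 100 mM sodium acetate pH 7 was mixed with compound and 20 uM heparin and incubated 6 hr at 37 C.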
* hit, by the source's call; ? = inconclusive; . = no result given; [ ] = dose if it differs, or a comment. This is a sample that favours compounds with a hit; in the whole collection about 6% have one here. The call rests on the fitted dose curve; in most records, active means well fitted curve in the direction sought with a large enough effect; inconclusive means small, poorly fitted or top-dose-only effect, or another doubt; inactive means no such curve, though single readings can be large; an effect the other way counts as inactive or inconclusive. Unless noted, on the % scale 0 is the no-effect control and ±100 the full control effect; potency means the concentration at half of the fitted maximal effect.

SMILES	PLK1 PBD inh	VDR inhibitor	Tau fibril FP	Sfp PPTase inh	Tau ThT inhib	Tau fluor cs
O=C(NCC(O)c1nc2ccccc2[nH]1)c1cc2ccccc2[nH]1 (stereo not given)	-11%	.	.	.	.	.
COc1cc(-c2onc3ccc(Br)cc23)cc(OC)c1OC	-7%	-10%	-8%	50µM*	?	-29%
CC(=O)Nc1c2c(nn1-c1ccccc1C)CSC2	-11%	-20%	.	11%	.	.
CCc1cc(=O)oc2cc3occ(-c4ccc(OC)c(F)c4)c3cc12	-5%	-20%	-18%	20µM*	-8%	-17%
ClCc1csc(N/N=C/c2cccs2)n1	.	.	?	45µM*	18µM*	?
CCOc1ccc(C(=O)Nc2ccc3nc(Nc4cccc(C(F)(F)F)c4)cc(C)c3c2)cc1OCC	.	12%	-8%	.	?	3.5µM*[quencher]
COc1cc(-c2ccno2)ccc1S(=O)(=O)N1CCN(c2ccc(F)cc2)CC1	.	13%	-10%	.	-5%	?
COc1cccc(N2CCN(c3ncnc4c3[nH]c3ccccc34)CC2C)c1 (stereo not given)	.	.	?	6%	?	14µM*[quencher]
COC(=O)[C@H](CC(C)C)NC(=O)Nc1ccc(S(N)(=O)=O)cc1	-5%	0%	-4%	79µM*	-13%	-18%
S=c1[nH]nc(Cc2ccc(Cl)cc2)o1	34µM*	-15%	-11%	-19%	.	-5%
c1ccc(CNc2cccnc2)cc1	0%	.	.	.	.	.
C=CCSC1=C(C#N)C(c2ccccc2C)CC(=O)N1 (stereo not given)	-21%	-1%	-6%	?	-6%	-3%
CCCc1ccc(C2=Nn3c(nnc3C(C)C)SC2)cc1	11µM*	79µM*	.	22µM*	.	.
Cc1ccc([C@H]2C(C(=O)O)=CC[C@@H](c3cccc(Cl)c3)N2S(=O)(=O)c2ccc(C)cc2)cc1	?	-16%	.	.	.	.
CCC1OC(=O)C(C)[C@@H](O[C@H]2C[C@@](C)(OC)C(O)C(C)O2)C(C)[C@@H](O[C@@H]2OC(C)CC(N(C)C)C2O)[C@@](C)(O)CC(C)CN(C)C(C)C(O)[C@]1(C)O (stereo not given in full)	.	-7%	-7%	28%	-2%	-10%
COc1ccccc1C=CC(=O)C=Cc1ccccc1OC	-12%	?	.	.	.	.
O=c1cc(SCc2ccccc2)nc[nH]1	1%	-13%	.	.	.	.
CC(=O)Nc1ccc(-c2csc(NNC(=O)c3ccccc3)n2)cc1	-12%	10%	-3%	18µM*	6%	1%
O=C(NC(=S)N1CCCc2ccccc21)c1ccc(Cl)cc1	27µM*	?	1%	22µM*	-1%	-3%
Cc1ccc([N+](=O)[O-])cc1S(=O)(=O)N1CCn2cccc2C1c1ccccc1 (stereo not given)	.	8%	-6%	.	-12%	?
O=C1NN(c2cccc(Br)c2)C(=O)/C1=C\c1ccc(O)cc1	24µM*	?	.	-6%	.	.
COc1cc(/C=N/NC(=O)C2=NNC(=O)C2C)ccc1O (stereo not given)	2%	2%	-3%	50µM*	.	-23%
O=C(Cn1cc(COc2c(F)c(F)cc(F)c2F)nn1)c1ccc(O)cc1	?	-4%	.	.	.	.
O=C(Cn1nnc(-c2ccccc2NC(=O)c2ccccc2)n1)Nc1ccc2c(c1)OCCO2	4%	7%	?	-18%	?	-23%
S=c1[nH]cnc2scc(-c3ccc(Cl)cc3)c12	8.4µM*	?	-11%	-20%	-11%	-23%
SMILES	PLK1 PBD inh	VDR inhibitor	Tau fibril FP	Sfp PPTase inh	Tau ThT inhib	Tau fluor cs
COc1ccc(C(=O)N2C(=S)NC(=O)/C2=C\c2ccc(C)cc2)cc1	-19%	9%	1%	50µM*	?	?
C=CCN(C(=O)CCC(=O)O)C1CC(=O)N(c2ccc(OCCC)cc2)C1=O (stereo not given)	24µM*	-21%	8%	-3%	-6%	4%
CN(C)CCOc1ccccc1-c1ccccc1	-6%	-3%	-1%	?	-11%	-7%
COc1ccc(C2=CC3=C(Br)C(=O)C(C)(OC(=O)c4cccs4)C(=O)C3=CO2)cc1 (stereo not given)	8.4µM*	-28%	0%	-1%	-22%	-6%
O=C(CSc1nccn(-c2cccc(F)c2)c1=O)Nc1ccc(Cl)cc1F	?	89µM*	.	-19%	.	.
CCOc1ccccc1N1CC(C(=O)N2CCN(Cc3ccc(C#N)cc3)CC2)CC1=O (stereo not given)	3%	12%	.	.	.	.
O=c1c(Cl)c(NCCCO)cnn1-c1nc2ccccc2[nH]1	13µM*	-16%	?	12%	?	-18%
O=C1c2ccccc2-n2c1nc1ccccc1c2=O	-3%	-11%	4%	-12%	?	-24%
O=C(Nc1ccc(F)cc1)c1ccc(COc2ccccc2)cc1	27µM*	-2%	-12%	29%	8%	14%
COc1ccccc1C1=Nn2c(nnc2-c2ccccc2OC)SC1	.	.	.	3%	.	.
COc1ccccc1NC(=O)CSc1nnc(NC(=O)Nc2ccc(C)cc2)s1	.	4%	16µM*	.	3%	?
COc1cccc(C(NC(C)=O)c2nc(-c3ccc(OC)nc3)cs2)c1 (stereo not given)	-3%	.	.	.	.	.
Cc1cc2oc(=O)c(CC(=O)O)c(C)c2c2occ(C(C)(C)C)c12	30µM*	-21%	.	-3%	.	.
Clc1ccc(-c2csc(N3CCSCC3)n2)cc1	24µM*	-29%	5%	-3%	-23%	-24%
CCn1c(N)c(C(N)=O)sc1=S	27µM*	7%	-2%	14µM*	-12%	3%
COc1ccc(C2(CNC(=O)c3cccc([N+](=O)[O-])c3)CCOCC2)cc1OC	15µM*	?	-9%	2%	-1%	-4%
COc1ccccc1C(c1nnnn1Cc1ccccc1)N1CCN(C2CCCC2)CC1 (stereo not given)	30µM*	-14%	-2%	10%	-15%	-13%
CCc1cccc(NC(=O)Nc2cccs2)c1	-20%	-3%	?	32µM*	?	?
Cc1ccc(CCNC(=O)c2sc3ncccc3c2-n2c(C)ccc2C)cc1	.	-6%	1%	.	?	-15%
Cc1ccc(S(=O)(=O)N(C)C[C@H]2Oc3ncc(Br)cc3C(=O)N([C@H](C)CO)C[C@@H]2C)cc1	-20%	.	.	.	.	.
CCOC(=O)CC(S(=O)(=O)c1ccccc1)S(=O)(=O)c1ccccc1	27µM*	.	.	.	.	.
